The whole screen tested about 150,000 compounds, of which about 540 (0.36%) showed an effect of 50% or more. For the sample, strong results were picked, then their nearest neighbours and some compounds at random.

The subject of this assay is Plasmodium falciparum. The experiment in a line: Primary screen in NF54 nanoGlo assay, in single point, at 2uM, 72h; a lower Z score goes with more inhibition. In kind it is functional, Erythrocyte. Conditions: timepoint 72 hour.
Usually % Inhibition stands for the drop in the measured response relative to a control, in per cent. Consider `Cc1c(C)n(C[C@@H](O)CNC2CCCC2)c2c(Cl)cccc12`, for which the “% Inhibition” value is listed as 48% and the Z score is reported as -6.21.
Regarding `CCC1([C@@](O)(C#CCN2CCCCCC2)c2ccccc2)CCCC1`, the “% Inhibition” value was -16% and the Z score stood at 1.41.
Regarding `C[C@@H](C(=O)N(C)CC1(CO)CCCC1)N1CCN(C)CC1`, the “% Inhibition” value is listed as -13% and the Z score is 1.47.
Consider `O=S(=O)(NC1CCc2ccc(Cl)cc21)[C@H]1COC[C@@H]1O` (some centres not stated), for which the “% Inhibition” value is reported as -11% and the Z score was 1.47.
Consider `CC(C)=CC1C(C(=O)N(C)CC2COc3ccccc3O2)C1(C)C` (configuration not stated), for which the “% Inhibition” value is given as -4% and the Z score turned out to be 0.45.
On to `NC(=O)c1n[nH]c2ccc(NC(=O)c3nn(-c4ccccc4)c(=O)c4ccccc34)cc12`, for which the “% Inhibition” value is given as -3% and the Z score is 0.31.
Consider `Cc1cccc(N2CCN(C(=O)c3cn4c(n3)COCC4)CC2)c1C`, for which the “% Inhibition” value is on record as -8% and the Z score is recorded as 1.36.
For `CC1CCN(Cc2ccc(-c3ncnn3C(C)(C)C)o2)CC1`, the “% Inhibition” value is listed as -6% and the Z score is reported as 1.14.
As to `C[C@H](NCC1(c2c(F)cccc2F)CC1)c1cnn(C)c1`, the “% Inhibition” value is -3% and the Z score is 0.45.
In the case of `COc1ccc(-n2c(-c3sc(Nc4ccc(Cl)cc4)nc3C)nc3ccccc3c2=O)cc1`, the “% Inhibition” value was -3% and the Z score is listed as 0.38.
Consider `CN1CC[C@H](N(C)C(=O)c2ccc(-c3ccc4c(=O)[nH]ccc4c3)cc2)C1`, for which the “% Inhibition” value is on record as -4% and the Z score is 0.47.
In the case of `Cc1nc(C)c(C(=O)OCc2cccc3cccnc23)s1`, the “% Inhibition” value was -18% and the Z score is listed as 3.51.
On to `Cc1cccc(CN2CCC[C@H](C(=O)c3ccc4c5c(cccc35)CC4)C2)n1`, for which the “% Inhibition” value worked out at 58% and the Z score is listed as -11.5.
As for `CC(C)C(=O)Nc1ccc(-c2cc(-c3ccc(NC(=O)C(C)C)cc3)nc(-c3ccncc3)n2)cc1`, the “% Inhibition” value is reported as 38% and the Z score was -10.15.
`O=C(c1cccc(C(F)(F)F)c1)N1CCC(n2cnnc2C2CC2)CC1`: the “% Inhibition” value is given as 2% and the Z score is recorded as -0.34.
In the case of `CC[C@H]1CN2C=NC(N3CCN(C(=O)Nc4cc(F)cc(F)c4)CC3)=CC2=N1`, the “% Inhibition” value is 68% and the Z score is listed as -4.25.
As to `CC(C)N(CC(=O)Nc1nccs1)Cc1ccccn1`, the “% Inhibition” value was found to be 65% and the Z score is recorded as -10.08.
For `COc1cccc(-c2nc(C)c(C(=O)Nc3cccc4[nH]ccc34)s2)c1`, in that order: -1% and 0.1.
With `c1cc(-c2ccc(N3CCNCC3)nn2)ccn1`, the “% Inhibition” value turned out to be 5% and the Z score is -1.03.
With `CCCc1cc(-c2nc(-c3ccc(-n4nc(C)cc4N)cc3)no2)n(C)n1`, the “% Inhibition” value is on record as 71% and the Z score is reported as -14.18.
For `CCCC(O)(CCC)CC(=O)N1CCN(C(=O)OCC)CC1`, the “% Inhibition” value is given as -7% and the Z score is given as 0.63.
On to `c1ccc(-c2nc(C[n+]3ccc4c(c3)CCCC4)cs2)cc1`, for which the “% Inhibition” value worked out at 63% and the Z score worked out at -6.15.
Turning to `O=C(Cn1nnc2ccccc21)c1ccccc1`, the “% Inhibition” value was -12% and the Z score worked out at 1.78.
Turning to `COc1ccc(-c2nc(C)c(C(=O)Nc3n[nH]c(CC(C)C)n3)s2)cc1OC`, the “% Inhibition” value is given as 15% and the Z score stood at -2.32.
`c1ccc(COC[C@H](Nc2ncnc3ccccc23)c2ccccc2)cc1`: the “% Inhibition” value stood at -12% and the Z score is 1.08.
Take `CCC(C)NCC(O)Cn1c(-c2ccccc2)c(-c2ccccc2)c2cc(C)ccc21` (configuration not stated): the “% Inhibition” value came to 93% and the Z score was -10.06.
In the case of `Cc1cc(C)c2nc(N3CCC(C(=O)NC4CCCCCC4)CC3)sc2c1`, the “% Inhibition” value is listed as -8% and the Z score is 1.22.
In the case of `Cc1ccc(S(=O)(=O)N2CCO[C@@H](COc3ccccc3)C2)c(C)c1NS(C)(=O)=O`, the “% Inhibition” value is reported as 0% and the Z score is given as 0.05.
For `Cc1oc(-c2ccn[nH]2)cc1S(=O)(=O)Nc1ccc(F)c(Cl)c1` the same measures were 37% and -0.01.
`CN(C)c1ncc(CN[C@H]2[C@H](c3ccccc3)C2(C)C)cn1`: the “% Inhibition” value is listed as 10% and the Z score amounted to -1.13.
For the compound `O=C(O)c1ccccc1-c1cc(O)cc(CC[C@H]2CCCCN2)c1`, the “% Inhibition” value stood at -15% and the Z score is given as 2.8.
In the case of `C[C@@H](C1CC1)N(C1CC1)S(=O)(=O)c1cccc2c1N=S=N2`, the “% Inhibition” value was 38% and the Z score amounted to -0.53.
For `Cc1ccc(NC(=O)Cc2nnc(-c3ccc4ncccc4c3)o2)c(Cl)c1`, in that order: -6% and 0.57.
For `COc1ccc(-c2cc(C(=O)N[C@H]3CCN(c4ccc(=O)[nH]n4)C3)c(C)n2C)cc1`, the “% Inhibition” value was found to be 82% and the Z score worked out at -5.36.
As for `CC(C)(C)OC(=O)N1CC2CC(=O)CC1C2` (configuration not stated), the “% Inhibition” value is reported as 3% and the Z score came out at -0.39.
For `CON1CCC(C(=O)NC2c3ccccc3CCC2C)CC1` (configuration not stated), in that order: 0% and -0.03.
In the case of `CCC(CC)n1nc(C(=O)NCC23CCCN2CCC3)cc1C`, the “% Inhibition” value is -15% and the Z score is listed as 2.13.
Regarding `CC(C)(C[C@H]1CCCN(C(=O)C2(C)CCCC2)C1)C(N)=O`, the “% Inhibition” value was -4% and the Z score is 0.57.
With `Cc1ccc(CNC(=O)CCNc2c(-c3cccc(F)c3)nc3cnccn23)o1`, the “% Inhibition” value is -18% and the Z score was determined as 2.57.
`Cc1cc2ncc(-c3nc([C@H]4CCOC(C)(C)C4)no3)c(C)n2n1`: the “% Inhibition” value was -5% and the Z score came out at 0.67.
Turning to `Cc1cccc2ncc(C(=O)N[C@@]34COC[C@@H]3C4)n12`, the “% Inhibition” value is recorded as -12% and the Z score came out at 1.31.
For `CCn1nccc1-c1cnc2nc(C)nn2c1`, in that order: -6% and 0.88.
Consider `Cc1ccc2c(c1)C(=O)N1CCCC1C(=O)N2CC(=O)NCC1CCCO1` (configuration not stated), for which the “% Inhibition” value is -1% and the Z score is reported as 0.1.
Consider `CC1=NN(c2ccccc2)C(=O)C12Cc1ccc(Cl)cc1N1CCCCC12` (configuration not stated), for which the “% Inhibition” value is on record as 8% and the Z score amounted to -1.22.
For `COc1cc(Br)c(NC(=O)N(C)CC(C)C)cc1OC`, the “% Inhibition” value is listed as -13% and the Z score was 1.89.
As to `CCc1nnc(CNC(=O)C(=O)c2ccco2)o1`, the “% Inhibition” value was determined as -5% and the Z score is 0.65.
As to `Cc1cc(N2CCC[C@H](CNC(=O)CN3CCOCC3)C2)nc2cc(F)ccc12`, the “% Inhibition” value is on record as -15% and the Z score is listed as 1.9.
Consider `N#CC(c1nc2ccccc2s1)c1nc2ccccc2s1`, for which the “% Inhibition” value was found to be 60% and the Z score is reported as 0.46.
For `Cc1ccccc1C(=O)N1C(C(=O)NC(C)c2ccccc2)COC12CCN(C(=O)CC(C)(C)C)CC2` (configuration not stated), the “% Inhibition” value was -5% and the Z score came to 0.47.
For the compound `O=C(Nc1cccc2c1CCCC2)c1cccc(S(=O)(=O)N2CCCCC2)c1`, the “% Inhibition” value is reported as -16% and the Z score is reported as 1.73.
As to `CN1CC2(CCN(C(=O)c3ccccc3O)CC2)C[C@@H](c2ccccc2)C1=O`, the “% Inhibition” value is -14% and the Z score turned out to be 1.81.
For `Cc1cc([C@@H]2CCCCN2CCn2cc(Cl)cn2)no1`, the “% Inhibition” value is -11% and the Z score is reported as 1.54.
Regarding `CCOc1ccc(NC(=O)Cc2c(O)nc3ccccc3c2O)cc1`, the “% Inhibition” value is given as -9% and the Z score was determined as 1.39.
For the compound `CC(=O)Nc1ccc2nc(N3CCC(C(=O)NC4CC4)CC3)cc(C)c2c1`, the “% Inhibition” value is given as 8% and the Z score stood at -1.23.
For `Cc1nnc(COc2cccc3c2OCCO3)s1`, the “% Inhibition” value came to -12% and the Z score is 2.16.
As to `CC(C)c1nc(C(=O)Nc2[nH]c(=O)ncc2F)cs1`, the “% Inhibition” value is reported as 88% and the Z score is listed as -15.46.
For `CC(C)(C)c1cc(NC(=O)CCCc2ccccc2)n([C@H]2CCS(=O)(=O)C2)n1`, in that order: -2% and 0.38.
For the compound `Cc1cccc2ncnc(N(C)[C@@H](C)Cc3ccc(O)cc3)c12`, the “% Inhibition” value was determined as 77% and the Z score is listed as -16.2.
Regarding `Cc1ccc(CN2C[C@@H](CO)[C@H](NC(=O)C3CCC3)C2)o1`, the “% Inhibition” value is listed as -6% and the Z score is given as 0.86.
For `O=c1[nH]c2ccsc2c(=O)n1CCc1ccccc1`, the “% Inhibition” value is recorded as 33% and the Z score is -4.74.
Take `COCCN1CC[C@H](c2ncnn2C2CCCCC2)C1`: the “% Inhibition” value was -7% and the Z score is on record as 1.3.
For `Cc1ccc(C2=C[C@@H](c3ccc(C)cc3)n3nc(NC(=O)c4cccc(Cl)c4)nc3N2)cc1`, in that order: 16% and -2.03.
For `Cc1ccc(N2COc3cc4c(cc3C2)OCO4)cc1C`, in that order: -10% and 1.51.
For the compound `COc1cccc(-c2nc(C)c(C(=O)NCc3nnc4ccccn34)s2)c1`, the “% Inhibition” value was -3% and the Z score was 0.36.
With `Cc1cc(C)cc(OC[C@@H](O)CNC(C)(C)CC(C)(C)C)c1`, the “% Inhibition” value is reported as -3% and the Z score was 0.43.
In the case of `N[C@@H](c1ccc2c(c1)CCO2)c1cc(Cl)ccc1Cl`, the “% Inhibition” value was 0% and the Z score is listed as -0.02.
As to `COc1ccc(CC(=O)N2CC3(C[C@H](N4CCN(C)CC4)CO3)C2)cc1`, the “% Inhibition” value is listed as -7% and the Z score is on record as 1.04.
`c1ccc(-c2noc(C3CCN(c4ccc5nncn5n4)CC3)n2)nc1`: the “% Inhibition” value is -18% and the Z score is reported as 2.08.
Regarding `COc1cc2c(cc1-c1nccn1Cc1noc(C(C)C)n1)OCO2`, the “% Inhibition” value is listed as 5% and the Z score came to -0.45.
Take `COc1cc2c(cc1OC)C(=O)N(Cc1ccccc1)C(=O)C2=O`: the “% Inhibition” value was -13% and the Z score is on record as 1.31.
Turning to `CN(CC(F)(F)F)C(=O)CNc1ncccn1`, the “% Inhibition” value is 3% and the Z score is -0.38.
For `CC(C)CC[C@@H](CCNC1CCN(C)CC1)c1ccc(Cl)cc1` the same measures were 63% and -7.69.
For `Cc1ccsc1CN(Cc1ccccc1)C(=O)CN(C(=O)C1CCCC1)C1CCCCC1`, the “% Inhibition” value is recorded as -2% and the Z score came out at 0.35.
Take `O=C(CN1CCC(O)CC1)N1CCC(c2ccccc2)=N1`: the “% Inhibition” value was -5% and the Z score was found to be 1.01.
Turning to `CC(C)N(CC1CCC1)C(=O)NC1CCC(Oc2cnccn2)CC1` (configuration not stated), the “% Inhibition” value is 29% and the Z score is given as -3.26.
Turning to `O=C(Nc1cccc(S(=O)(=O)NC2=NCCC2)c1)c1cc(Cl)c2c(c1)OCCCO2`, the “% Inhibition” value came to -11% and the Z score is 1.51.
For `CC(C)c1ncc(CN(C)S(=O)(=O)N(C)C2CCCCC2)cn1`, in that order: -9% and 1.04.
Turning to `O=C(Nc1cc(N2CCCS2(=O)=O)ccc1O)c1cccc(Oc2cccc(C(F)(F)F)c2)c1`, the “% Inhibition” value is 99% and the Z score is listed as -18.11.
Take `Cc1cnc(C2CCOCC2)n1CC1CCN(C(=O)c2cccs2)CC1`: the “% Inhibition” value was -4% and the Z score stood at 0.55.
As to `Cc1cc(CN(C)C(=O)[C@H]2CC(=O)N(c3ccccc3)C2)no1`, the “% Inhibition” value worked out at -3% and the Z score is 0.62.
Turning to `O=C(N[C@@H]1CC[C@H]2CCOc3ccccc3C(=O)N3CCN(C4CCC(F)(F)CC4)C[C@H]3C(=O)NC[C@H]1O2)C1CCOCC1`, the “% Inhibition” value was 29% and the Z score is listed as -3.41.

The values above are taken from ChEMBL document CHEMBL4888484, “Replenishing the malaria drug discovery pipeline: Screening and hit evaluation of the MMV Hit Generation Library 1 (HGL1) against asexual blood stage Plasmodium falciparum ,using a nano luciferase reporter read-out” (2022).
